Source: PubChem BioAssay (NCI)
This is part of a sample that, as a whole, favours compounds with a hit. Of some 83,000 tested, about 20% had one in any assay.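 96-well plates, one dose, 48 hours. Percent growth reported; active if below 10.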 The source made the active and inactive calls.

system: MDA-MB-468 breast; assay: NCI-60 one-dose screen, 48 h (100 = growth as untreated, 0 = no growth, -100 = all killed); settings: 10 µM unless noted

| SMILES | growth |
| --- | --- |
| CC(=O)N[C@@H](CNC(=O)c1cc(NC(=O)c2cc(NC(=O)c3cc(NC(=O)c4nccn4C)cn3C)cn2C)cn1C)CC(=O)Nc1cn(C)c(C(=O)Nc2cc(C(=O)Nc3cc(C(=O)Nc4cc(C(=O)NCCCN(C)CCCNC(=O)c5cccc(C(=O)O)c5)n(C)c4)n(C)c3)n(C)c2)n1 | 71.5% (inactive) |
| CC(=O)Nc1ccc2nc3ccc(NC(C)=O)cc3[n+](-c3ccccc3)c2c1 | 104% (inactive) |
| COc1ccc(OC)c(C2C(C#N)=C(N)Oc3cc(O)ccc32)c1 (stereo not given) | 81.1% (inactive) |
| COc1cc(-c2cc(-c3ccc(Nc4ncnc5cc(Cl)ccc45)cc3)nc(N3CCN(C)CC3)n2)cc(OC)c1OC | 105% (inactive) |
| O=C1NC(=O)c2c1c1c3ccccc3ccc1c1[nH]c3ccc(Br)cc3c21 | -12.5% (active) |
| O=C(Nc1ncc(Cc2cccc(C(F)(F)F)c2)s1)c1ccc(-n2cnnn2)cc1 | 16.7% (inactive) |
| COc1ccc(N(C)c2nc(Cl)nc3ccn(C)c23)cc1 | 49.9% (inactive) |
| C=C1CC[C@@H]2[C@](C)(COC(C)=O)[C@H](OC(C)=O)CC[C@@]2(C)[C@@H]1CC(NCc1ccc(F)cc1)C1=CCOC1=O (stereo not given in full) | 27.5% (inactive) |
| O=C1c2ccc3c4c(ccc(c24)C(=O)N1CCCNCc1ccccc1Cl)C(=O)N(CCCNCc1ccccc1Cl)C3=O | -89% (active) |
| CCN(CC)c1cc(/C=C/c2ccc(OC)c(OC)c2)nc2cc(F)c(F)cc12 | -32.6% (active) |
| N#Cc1cccc(CN2CCc3ncn(Cc4ccc(Cl)cc4)c(=O)c3C2)c1 | -21.8% (active) |
| N#Cc1c(-c2ccc(Cl)cc2)nc(NN=Cc2cccc(Cl)c2)nc1N1CCOCC1 | 85.1% (inactive) |
| Cc1ccc(C2CC(c3nc(-c4ccc(Cl)cc4)oc3C)=NN2C(=O)c2ccncc2)cc1 (stereo not given) | 97.8% (inactive) |
| COc1ccc(Cn2cc3c(c2-c2cc(OC)c(OC)c(OC)c2)CCc2c(CO)noc2-3)cc1 | -17.8% (active) |
| COC(=O)CCCNS(=O)(=O)c1cc(C(=O)Nc2ccc(NC(=O)c3cc(S(=O)(=O)NCCCC(=O)OC)c(O)c(O)c3O)cc2)c(O)c(O)c1O | 98.7% (inactive) |
| O=C(Nc1cccc(Cl)c1)c1cc(N=Nc2ccc([N+](=O)[O-])cc2Cl)ccc1O | 67.8% (inactive) |
| Nn1c(Nc2ccc(S(=O)(=O)Nc3ncccn3)cc2)nnc(/C=C/c2c(O)ccc3ccccc23)c1=O | 96% (inactive) |
| CN(C)c1ncc(C#Cc2c(F)cccc2F)c2ccccc12 | -7.26% (active) |

| SMILES | growth |
| --- | --- |
| N#CC(C#N)N=Nc1ccc(Cl)cc1 | -17.6% (active) |
| COc1c(N2CC3CCCNC3C2)c(F)cc2c(=O)c(C(=O)N/N=C/c3ccc(Br)cc3)cn(C3CC3)c12 (stereo not given) | 97% (inactive) |
| Cc1cc(=O)c2cc3nc(-c4cccnc4)oc3c(Br)c2o1 | 96.4% (inactive) |
| O=[N+]([O-])c1c(Cl)ncnc1Cl | 101% (inactive) |
| c1ccc(Sc2ccccc2)cc1 | 102% (inactive) |
| Cc1sc(NC(=O)c2ccc(C(C)(C)C)cc2)c(C(=O)O)c1C | 80% (inactive) |
| CCOC(=O)Cn1c(=O)c2sc3ncccc3c2n2nnc(-c3ccccc3)c12 | 119% (inactive) |
| CC1(C)NCCC[C@]2(C)[C@H]3CC(=O)[C@H]4[C@@H]5C[C@](C)(CO)CC[C@]5(C)CC[C@@]4(C)[C@]3(C)CC[C@@H]12 | 86.9% (inactive) |
| CCCC1(c2ccccc2)NC(=O)NC1=O (stereo not given) | 104% (inactive) |
| C1=CC(c2nn3c(-c4ccccc4)nnc3s2)=Cc2ccccc2O1 | 44.9% (inactive) |
| CCCCCCCCCCCCCC(=O)Oc1ccc[nH]c1=O | 89.4% (inactive) |
| COc1ccc(NC2=C(Cl)C(=O)c3nc(C)ccc3C2=O)cc1OC | 58.1% (inactive) |
| COc1ccc(-c2nn(-c3cccc(Cl)c3)cc2C=C(C#N)C#N)cc1 | -2.82% (active) |
| NCCn1cc(-c2nc(-c3c[nH]c4ncccc34)cs2)c2ccccc21 | 40.5% (inactive) |
| CN(C)c1ccc(C(=C2C=CC(=[N+](C)C)C=C2)c2ccc(N(C)C)cc2)cc1 (tested in a mixture with another compound) | -95% (active) |
| CCCCCCCC(=O)SCC/C=C/[C@@H]1CC(=O)NCc2cccc(n2)CN(Cc2ccc(Cl)cc2)CC(=O)N[C@@H](C(C)C)C(=O)O1 | 44.6% (inactive) |
| Cc1cc2c3c(cccc3c1)C(=O)c1ccccc1-2 | 63.7% (inactive) |
